Shown are actives, neighbours in structure and some others; about 2% of the full set was active somewhere.
APOBEC3G inh: blocks human APOBEC3G single-stranded DNA deamination. 0.28% of 330,000 active. recombinant A3G, ssDNA deamination FAM/TAMRA fluorescence. AID 493012. inhibition, % at 20 µM. Q9HC16;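 active = inhibition of at least 40% at 20 µM, with no more than 30% in the related APOBEC3A deaminase screen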;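 also: plate controls were DMSO wells with A3G for no effect and wells lacking A3G enzyme for full effect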
Target sequence (Q9HC16 whole entry, looked up): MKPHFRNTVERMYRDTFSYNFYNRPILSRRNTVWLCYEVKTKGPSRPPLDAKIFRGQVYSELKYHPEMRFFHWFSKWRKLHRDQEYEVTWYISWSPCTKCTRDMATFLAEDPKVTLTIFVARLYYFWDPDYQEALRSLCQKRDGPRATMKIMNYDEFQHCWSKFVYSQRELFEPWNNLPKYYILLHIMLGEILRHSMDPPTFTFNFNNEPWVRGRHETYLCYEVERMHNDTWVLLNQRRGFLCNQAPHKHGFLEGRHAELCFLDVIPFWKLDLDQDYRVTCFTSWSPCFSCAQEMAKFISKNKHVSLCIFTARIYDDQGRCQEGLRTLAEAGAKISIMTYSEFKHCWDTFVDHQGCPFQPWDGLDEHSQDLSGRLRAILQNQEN
HGIII-sPLA2 inh: Inhibits HGIII-sPLA2 liposome hydrolysis, primary screen. Q9NZ20. QFRET BODIPY PC-A2 liposome hydrolysis, fluorescence. inhibition, % at 12.2 µM. 0.56% of 370,000 active;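 active = inhibition above mean plus 3 SD of compounds lying within the high and low control bounds, cut at about 19% in these data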;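 also: 0% = median of test compound wells and 100% = no enzyme DMSO wells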
A3A deaminase: blocks human APOBEC3A ssDNA deamination | P31941 | recombinant A3A, FAM/TAMRA ssDNA deamination fluorescence | inhibition, % at 20 µM | 0.41% of 330,000 active | AID 493011;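 active = at least 40% inhibition at 20 µM here, with at most 30% in a related deaminase screen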;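 also: plate controls were A3A with DMSO for no effect and wells lacking A3A enzyme for full effect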
Target sequence (P31941 whole entry, looked up): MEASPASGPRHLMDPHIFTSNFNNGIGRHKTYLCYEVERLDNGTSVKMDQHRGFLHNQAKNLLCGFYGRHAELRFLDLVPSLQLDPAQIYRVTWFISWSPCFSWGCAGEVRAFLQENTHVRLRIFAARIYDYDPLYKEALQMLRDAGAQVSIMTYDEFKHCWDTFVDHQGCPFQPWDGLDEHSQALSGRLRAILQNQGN
Fh CTSL1 inh: blocks F. hepatica cathepsin L1 in PFM18AAP counter-screen; recombinant F. hepatica cathepsin L1, Z-Leu-Arg-MCA fluorescence; inhibition, % at 5.96 µM; 0.49% of 300,000 active; AID 1906;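 active = inhibition above the mean of all tested compounds plus 3 SD, set per screening campaign, cut at about 17% in these data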;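 also: 0% = plate median of test compound wells and 100% = 1 µM Z-Phe-Ala-diazomethylketone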
NALP1 inh: blocks the NALP1 inflammasome reconstituted in yeast; S. cerevisiae NALP1/ASC/caspase-1 growth, X-gal OD620, 72 h; inhibition, % at 10 µM; 0.61% of 280,000 active; AID 2071; in the data active = inhibition mostly above about 24%, no sharp cut-off; inactive = mostly below about 32%
Numbers without * were called inactive; . = no result given.

SMILES | APOBEC3G inh | HGIII-sPLA2 inh | A3A deaminase | Fh CTSL1 inh | NALP1 inh
Cc1cc(NC(=O)Nc2cccc(C(F)(F)F)c2)n(C)n1 | -4 | 4 | -3 | 0 | 32*
C[N+](C)(C)CCCCCC[N+](C)(C)C | -7 | 3 | -1 | -3 | .
CCOC(=O)N1CCN(C(=O)C[C@H]2C[C@@]3(C(=O)OC)C(=C[C@H](C4CCCC4)O[C@@H]3C)N(CCC3=CCCCC3)C2=O)CC1 | . | -8 | . | . | .
COC(=O)C1=C(C)N(Cc2ccc(C)cc2)C(=O)/C1=C\c1ccc(O)c(OC)c1 | -1 | -27 | 2 | 2 | -29
COc1ccc(OCC(=O)O/N=C(\N)Cc2ccc(Cl)cc2)cc1 | 2 | -7 | 1 | 30* | 1
Cn1c(=O)n(C)c2cc(/C=N/NC(=O)c3ccc(Cl)cc3Cl)ccc21 | 0 | 1 | -1 | 9 | -6
COc1ccc(C(C(=O)N(C)C2CCCC2)N(Cc2ccc(F)cc2)C(=O)c2sccc2Cl)cc1OC (stereo not given) | . | -2 | . | . | .
CCCC(CCC)C(=O)Oc1cc(C)[nH]c(=O)c1[N+](=O)[O-] | -7 | -1 | -2 | -4 | 12
Oc1ccc(CNc2cccnc2)c2cccnc12 | . | 3 | . | . | .
CC(=O)/C=C(\C)Nc1ccccc1O | 1 | 5 | -1 | -3 | 43*
Cc1ccc(C2CCC3(CCC(=O)N3CCOC(=O)Nc3ccc(F)cc3)CC2)cc1 (stereo not given) | . | 12 | . | . | .
CCOc1ccc(S(=O)(=O)NCCC(=O)N2CC(C)OC(C)C2)cc1 (stereo not given) | -6 | 4 | 2 | -7 | .
COc1ccc2cc(C(=O)N3CCCC(Nc4ccc(F)cc4)C3)n(C)c2c1 (stereo not given) | -1 | -13 | -1 | -3 | 35*
CCCc1nnc(SCC(=O)N2CCCCC2C)n1CCOC (stereo not given) | -16 | 2 | -4 | 0 | 24*
CN(C)C(=O)CSc1nnc2sc3ccccc3n12 | 6 | -4 | 4 | -2 | 3
O=C(CSc1ncnc2sc3c(c12)CCCC3)Nc1ccc(Oc2ccccc2)cc1 | . | 5 | . | . | .
CCCCOC(=O)Nc1nnc(CC)s1 | 2 | 0 | -10 | -1 | 43*
COc1ccc2c(C(=O)CCl)c[nH]c2c1 | -9 | -3 | -3 | 36* | .
COc1ccccc1N1CCN(CCCCCCOc2ccc(F)cc2)CC1 | -2 | -2 | 2 | -2 | 46*
CCOC(=O)c1sc(NC(=O)c2cc(-c3ccc(C)cc3)nc3ccccc23)c(C#N)c1C | 19 | 6 | 0 | -2 | 19
O=C1CN(C(=O)COC(=O)CNS(=O)(=O)/C=C/c2ccccc2)c2ccccc2N1 | -2 | -2 | 7 | -16 | 34*
NS(=O)(=O)c1cccc(NC(=O)CCC(=O)c2cccs2)c1 | -9 | 2 | -5 | 1 | 9
O=[N+]([O-])c1cccc(-c2n[nH]c(=S)n2-c2ccccc2)c1 | 22 | . | -3 | 2 | .
O=C(CNC(=O)c1ccccc1)OCC(=O)N1N=C(c2ccc(Cl)cc2)CC1c1ccco1 (stereo not given) | -7 | -1 | -2 | 20* | 45
O=C1S/C(=C/c2ccc(N3CCOCC3)o2)C(=O)N1Cc1c(F)cccc1Cl | -3 | 0 | 13 | 49* | 27
SMILES | APOBEC3G inh | HGIII-sPLA2 inh | A3A deaminase | Fh CTSL1 inh | NALP1 inh
COc1ccc([N+](=O)[O-])cc1NC(=O)c1ccc(Br)s1 | -5 | -10 | 0 | 18* | -3
COc1ccccc1NS(=O)(=O)c1ccc(/C=C/C(=O)O)cc1 | -1 | 3 | -1 | -3 | -3
CCN(CC)CCN(Cc1cc2cc3c(cc2[nH]c1=O)OCCO3)C(=S)NCCCN(C)C | -5 | 1 | -1 | 2 | 44*
C#CCOCCOCCOCCNc1nc(N2CCN(C(=O)[C@H]([C@@H](C)CC)n3cc([C@@H](N)CC(C)C)nn3)CC2)nc(N2CCN(C(=O)[C@H](CCCCN)n3cc([C@@H](N)CC(C)C)nn3)CC2)n1 | -19 | . | -4 | 10 | 16
NC(=N\N=Cc1ccccc1)/C(N)=N/N=Cc1ccccc1 | . | 14 | . | . | .
CCN(CC)CCN(Cc1cc2cc3c(cc2[nH]c1=O)OCO3)C(=S)NCCCN(C)C | -5 | -3 | -6 | -3 | 14
Cc1ccc(OCCCCNC2CCCCC2)c(C)c1 | -7 | -3 | -2 | 1 | 44*
CCOc1ccc(C(=O)Nc2cc(-c3nc4ccccc4[nH]3)ccc2Cl)cc1[N+](=O)[O-] | -7 | -18 | 2 | 0 | 56*
COC(=O)CCC/C=C1/SCC(NC(=O)c2ccccc2)C1O (stereo not given) | -4 | 6 | 1 | 48* | 3
CCOc1ccccc1NC(=O)c1oc2ccccc2c1NC(=O)C1CCCO1 (stereo not given) | 16 | 2 | 5 | 18* | 8
COc1ccc(/C=C2\C(=O)NC(=S)N2C(=O)c2ccc(C)cc2)cc1 | -3 | -6 | 4 | 2 | 20
CCOC(=O)c1c(CN(C)C)n(C)c2c(O)c(N=NC(N)=O)c3ccc(Br)cc3c12 | 0 | -16 | -1 | 20* | 9
COC(=O)C[C@H]1CC[C@@H]2[C@@H](COc3ccc(NS(=O)(=O)c4ccccc4Cl)cc3C(=O)N2C)O1 | . | -1 | . | . | .
C=CCCC(=O)N[C@H]1CC[C@@]23CCCN2C(=O)CCC[C@H]3[C@H]1CCC | . | 5 | . | . | .
O=C(Nc1cccc(C(F)(F)F)c1)OC1CC2CC1[C@H]1CCCCN1[C@H]2Cc1ccccc1 (stereo not given in full) | . | 4 | . | . | .
CC(=O)N(C1=C(N)C(=O)c2ccccc2C1=O)c1ccccc1 | -3 | 12 | -1 | 30* | 0
CCCCCCCC(=O)N[C@H]1CC[C@@]23CCCN2C(=O)CCC[C@H]3[C@H]1CCC | . | 4 | . | . | .
COc1ccc(O)c(/C=N/NC(=O)c2cc(=O)[nH]c3ccccc23)c1 | -3 | -7 | 1 | -1 | 45*
CN(c1ccccc1)S(=O)(=O)c1cccc(C(=O)Nc2ccc(N3CCOCC3)cc2)c1 | -5 | -8 | -1 | . | .
CC(=O)N1CCc2[nH]c3ccc(C)cc3c2C1 | -2 | -5 | -2 | 51* | 9
Cc1ccc(NC2=C(Cl)C(=O)OC2OC(=O)c2ccco2)cc1 (stereo not given) | -7 | -23 | -1 | 81* | 9
COc1cc2nc(NCC3CCCO3)n3nc(-c4cccnc4)nc3c2cc1OC (stereo not given) | -5 | 2 | 0 | -3 | 37*
CCCNC(=O)c1ccc2c(=O)c(O)c(-c3ccc(F)cc3)[nH]c2c1 | -5 | . | -2 | 3 | .
COc1ccc(CNC(=O)O[C@H]2CC[C@@]34CCCN3C(=O)CCC[C@H]4C2)cc1OC | . | 5 | . | . | .
C[C@H](NS(=O)(=O)c1ccc([N+](=O)[O-])cc1)C(=O)NCCNC(=O)[C@@H](C)NS(=O)(=O)c1ccc([N+](=O)[O-])cc1 | . | 3 | . | . | .
C(=N\Nc1ccc(-n2ccnc2)nn1)/c1ccccc1 | -11 | 1 | -3 | 1 | 44*
CCc1cc(C(=O)NNC(=O)CCl)sc1C | -11 | 2 | -1 | 90* | 29
CC(C)CN1C(=O)[C@@]2(CC(=O)N(C)C2c2ccccc2)c2cc(-n3cc(CN(C)C)nn3)ccc21 (stereo not given in full) | . | 11 | . | . | .
COc1ccc(NC(=O)C2C3C=CC4(O3)C2C(=O)N(CCN2CCCCC2)C4C(=O)NC2CCCCC2)cc1 (stereo not given) | -3 | 0 | -2 | 40* | 15
O=C(NCc1ccco1)/C(=C/c1ccco1)NC(=O)c1ccc(Br)o1 | -4 | -8 | 2 | 17* | 24
